One assay has as its system HCI01 (cells of a triple-negative basal-like breast cancer xenograft). As to the kind of experiment: cell viability of combination (% of vehicle); higher = less cytotoxic. The following applies: 1 µM; 72 h; partner dose: 10 nM. As to the method: (§1)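 PDX cells were treated for 72 h with each drug at 1 µM plus carfilzomib (10 nM; 100 nM for WHIM2). Luciferase viability is expressed as percent of vehicle.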
A further assay has as its system UCD52 (cells of a triple-negative basal-like breast cancer xenograft). Described as above. The following applies: 1 µM; 72 h; partner dose: 10 nM. As to the method:
as §1

`Cc1c(Cl)cccc1Nc1ccccc1C(=O)O` [Tolfenamic Acid] + CC(C)C[C@H](NC(=O)[C@H](CCc1ccccc1)NC(=O)CN1CCOCC1)C(=O)N[C@@H](Cc1ccccc1)C(=O)N[C@@H](CC(C)C)C(=O)[C@@]1(C)CO1 [Carfilzomib]: the “cell viability of combination” value with HCI01 was found to be 74.7; in the assay with UCD52, 69.7.

In the case of `COCCOC(=O)C1=C(C)NC(C)=C(C(=O)OCC=Cc2ccccc2)C1c1cccc([N+](=O)[O-])c1` (stereo unspecified) [Cilnidipine] + CC(C)C[C@H](NC(=O)[C@H](CCc1ccccc1)NC(=O)CN1CCOCC1)C(=O)N[C@@H](Cc1ccccc1)C(=O)N[C@@H](CC(C)C)C(=O)[C@@]1(C)CO1 [Carfilzomib], the “cell viability of combination” value in the assay with HCI01 was 104; with UCD52, 63.2.

As to `O=C(NC1CCN(CCCCC2(C(=O)NCC(F)(F)F)c3ccccc3-c3ccccc32)CC1)c1ccccc1-c1ccc(C(F)(F)F)cc1` [Lomitapide] + CC(C)C[C@H](NC(=O)[C@H](CCc1ccccc1)NC(=O)CN1CCOCC1)C(=O)N[C@@H](Cc1ccccc1)C(=O)N[C@@H](CC(C)C)C(=O)[C@@]1(C)CO1 [Carfilzomib], the figures for the “cell viability of combination” value in the assay on HCI01 and with UCD52 were 84.9 and 38.9, respectively.

As to `Cl.Clc1ccccc1CN1CCc2sccc2C1` [Ticlopidine HCl] + CC(C)C[C@H](NC(=O)[C@H](CCc1ccccc1)NC(=O)CN1CCOCC1)C(=O)N[C@@H](Cc1ccccc1)C(=O)N[C@@H](CC(C)C)C(=O)[C@@]1(C)CO1 [Carfilzomib], the figures for the “cell viability of combination” value in the assay with HCI01 and in the assay on UCD52 were 78.4 and 58.7, respectively.

On to `Nc1ccc2cc3ccc([NH3+])cc3nc2c1.Nc1ccc2cc3ccc([NH3+])cc3nc2c1.O=S(=O)([O-])[O-]` [Proflavine Hemisulfate] + CC(C)C[C@H](NC(=O)[C@H](CCc1ccccc1)NC(=O)CN1CCOCC1)C(=O)N[C@@H](Cc1ccccc1)C(=O)N[C@@H](CC(C)C)C(=O)[C@@]1(C)CO1 [Carfilzomib], for which the “cell viability of combination” value in the assay with HCI01 stood at 78; in the assay on UCD52, 94.

Turning to `CCOC(=O)C1=C(COCCN)NC(C)=C(C(=O)OC)C1c1ccccc1Cl` (stereo unspecified) [Amlodipine] + CC(C)C[C@H](NC(=O)[C@H](CCc1ccccc1)NC(=O)CN1CCOCC1)C(=O)N[C@@H](Cc1ccccc1)C(=O)N[C@@H](CC(C)C)C(=O)[C@@]1(C)CO1 [Carfilzomib], the results for the “cell viability of combination” value in the assay on HCI01 and in the assay on UCD52 were 113 and 62.5, respectively.

As for `C1=C\COCc2cc(ccc2OCCN2CCCC2)Nc2nccc(n2)-c2cccc(c2)COC/1` [Pacritinib] + CC(C)C[C@H](NC(=O)[C@H](CCc1ccccc1)NC(=O)CN1CCOCC1)C(=O)N[C@@H](Cc1ccccc1)C(=O)N[C@@H](CC(C)C)C(=O)[C@@]1(C)CO1 [Carfilzomib], the “cell viability of combination” value in the assay with HCI01 worked out at 58.2; in the assay with UCD52, 57.9.

With `C=CC(=O)Nc1cc(Nc2nccc(-c3cn(C)c4ccccc34)n2)c(OC)cc1N(C)CCN(C)C` + CC(C)C[C@H](NC(=O)[C@H](CCc1ccccc1)NC(=O)CN1CCOCC1)C(=O)N[C@@H](Cc1ccccc1)C(=O)N[C@@H](CC(C)C)C(=O)[C@@]1(C)CO1 [Carfilzomib], the “cell viability of combination” value came out at 59.8 in the assay with HCI01 and 53.7 with UCD52.

Regarding `CC(C)(C)NC(=O)C1CC2CCCCC2CN1CC(O)C(Cc1ccccc1)NC(=O)C(CC(N)=O)NC(=O)c1ccc2ccccc2n1.CS(=O)(=O)O` (stereo unspecified) [Saquinavir mesylate] + CC(C)C[C@H](NC(=O)[C@H](CCc1ccccc1)NC(=O)CN1CCOCC1)C(=O)N[C@@H](Cc1ccccc1)C(=O)N[C@@H](CC(C)C)C(=O)[C@@]1(C)CO1 [Carfilzomib], the “cell viability of combination” value in the assay on HCI01 came to 79.5; in the assay with UCD52, 60.2.

For the molecule `Clc1ccc(C(Cn2ccnc2)OCc2ccc(Sc3ccccc3)cc2)c(Cl)c1.O=[N+]([O-])O` (stereo unspecified) [Fenticonazole Nitrate] + CC(C)C[C@H](NC(=O)[C@H](CCc1ccccc1)NC(=O)CN1CCOCC1)C(=O)N[C@@H](Cc1ccccc1)C(=O)N[C@@H](CC(C)C)C(=O)[C@@]1(C)CO1 [Carfilzomib], the figures for the “cell viability of combination” value in the assay with HCI01 and with UCD52 were 83.9 and 65.2, respectively.

On to `COc1cc(Nc2c(C#N)cnc3cc(OCCCN4CCN(C)CC4)c(OC)cc23)c(Cl)cc1Cl` [Bosutinib (SKI-606)] + CC(C)C[C@H](NC(=O)[C@H](CCc1ccccc1)NC(=O)CN1CCOCC1)C(=O)N[C@@H](Cc1ccccc1)C(=O)N[C@@H](CC(C)C)C(=O)[C@@]1(C)CO1 [Carfilzomib], for which the “cell viability of combination” value in the assay with HCI01 turned out to be 70.1; with UCD52 it was 35.3.

Take `CS(=O)(=O)O.Cc1c(O)cccc1C(=O)NC(CSc1ccccc1)C(O)CN1CC2CCCCC2CC1C(=O)NC(C)(C)C` (stereo unspecified) [Nelfinavir Mesylate] + CC(C)C[C@H](NC(=O)[C@H](CCc1ccccc1)NC(=O)CN1CCOCC1)C(=O)N[C@@H](Cc1ccccc1)C(=O)N[C@@H](CC(C)C)C(=O)[C@@]1(C)CO1 [Carfilzomib]: the “cell viability of combination” value in the assay on HCI01 was 80.3; with UCD52, 57.2.

For `CCCSc1nc(NC2CC2c2ccc(F)c(F)c2)c2nnn(C3CC(OCCO)C(O)C3O)c2n1` (stereo unspecified) [Ticagrelor] + CC(C)C[C@H](NC(=O)[C@H](CCc1ccccc1)NC(=O)CN1CCOCC1)C(=O)N[C@@H](Cc1ccccc1)C(=O)N[C@@H](CC(C)C)C(=O)[C@@]1(C)CO1 [Carfilzomib], the “cell viability of combination” value with HCI01 was 95.1; with UCD52, 54.3.

Turning to `COc1ncc(-c2ccc3nccc(-c4ccnnc4)c3c2)cc1NS(=O)(=O)c1ccc(F)cc1F` + CC(C)C[C@H](NC(=O)[C@H](CCc1ccccc1)NC(=O)CN1CCOCC1)C(=O)N[C@@H](Cc1ccccc1)C(=O)N[C@@H](CC(C)C)C(=O)[C@@]1(C)CO1 [Carfilzomib], the “cell viability of combination” value in the assay with HCI01 worked out at 37.6; in the assay with UCD52 it was 17.6.

`COc1cc2c(Oc3ccc(NC(=O)C4(C(=O)Nc5ccc(F)cc5)CC4)cc3F)ccnc2cc1OCCCN1CCOCC1` + CC(C)C[C@H](NC(=O)[C@H](CCc1ccccc1)NC(=O)CN1CCOCC1)C(=O)N[C@@H](Cc1ccccc1)C(=O)N[C@@H](CC(C)C)C(=O)[C@@]1(C)CO1 [Carfilzomib]: the “cell viability of combination” value amounted to 75.8 in the assay with HCI01 and 32.5 in the assay with UCD52.

Consider `CCOc1cc2ncc(C#N)c(Nc3ccc(F)c(Cl)c3)c2cc1NC(=O)C=CCN(C)C` [Pelitinib (EKB-569)] + CC(C)C[C@H](NC(=O)[C@H](CCc1ccccc1)NC(=O)CN1CCOCC1)C(=O)N[C@@H](Cc1ccccc1)C(=O)N[C@@H](CC(C)C)C(=O)[C@@]1(C)CO1 [Carfilzomib], for which the “cell viability of combination” value with HCI01 stood at 140; in the assay on UCD52, 40.8.

As for `Cc1ccc(C(=O)N(CCCN)C(c2nc3cc(Cl)ccc3c(=O)n2Cc2ccccc2)C(C)C)cc1` (stereo unspecified) + CC(C)C[C@H](NC(=O)[C@H](CCc1ccccc1)NC(=O)CN1CCOCC1)C(=O)N[C@@H](Cc1ccccc1)C(=O)N[C@@H](CC(C)C)C(=O)[C@@]1(C)CO1 [Carfilzomib], the “cell viability of combination” value with HCI01 is 88.6; in the assay on UCD52 it was 42.9.

Consider `O=C(O)CO.[NH2-].[NH2-].[Pt+2]` [Nedaplatin] + CC(C)C[C@H](NC(=O)[C@H](CCc1ccccc1)NC(=O)CN1CCOCC1)C(=O)N[C@@H](Cc1ccccc1)C(=O)N[C@@H](CC(C)C)C(=O)[C@@]1(C)CO1 [Carfilzomib], for which the “cell viability of combination” value in the assay on HCI01 was determined as 71.6; with UCD52 it was 68.8.

For the molecule `CC(O)C(=O)O.CCOc1ccc2nc3cc(N)ccc3c(N)c2c1.O` [Ethacridine lactate monohydrate] + CC(C)C[C@H](NC(=O)[C@H](CCc1ccccc1)NC(=O)CN1CCOCC1)C(=O)N[C@@H](Cc1ccccc1)C(=O)N[C@@H](CC(C)C)C(=O)[C@@]1(C)CO1 [Carfilzomib], the “cell viability of combination” value came to 74.3 in the assay on HCI01 and 66.7 with UCD52.

Turning to `CCOC(=O)c1c(CSc2ccccc2)n(C)c2cc(Br)c(O)c(CN(C)C)c12.Cl` [Arbidol HCl] + CC(C)C[C@H](NC(=O)[C@H](CCc1ccccc1)NC(=O)CN1CCOCC1)C(=O)N[C@@H](Cc1ccccc1)C(=O)N[C@@H](CC(C)C)C(=O)[C@@]1(C)CO1 [Carfilzomib], the “cell viability of combination” value in the assay on HCI01 was determined as 76.6; with UCD52, 58.5.

For the molecule `CCCCc1oc2ccc(NS(C)(=O)=O)cc2c1C(=O)c1ccc(OCCCN(CCCC)CCCC)cc1` [Dronedarone] + CC(C)C[C@H](NC(=O)[C@H](CCc1ccccc1)NC(=O)CN1CCOCC1)C(=O)N[C@@H](Cc1ccccc1)C(=O)N[C@@H](CC(C)C)C(=O)[C@@]1(C)CO1 [Carfilzomib], the “cell viability of combination” value with HCI01 is 76.1; in the assay on UCD52 it was 59.3.

As for `CC[C@@]1(O)C(=O)OCc2c1cc1n(c2=O)Cc2cc3c(CN(C)C)c(O)ccc3nc2-1` [Topotecan] + CC(C)C[C@H](NC(=O)[C@H](CCc1ccccc1)NC(=O)CN1CCOCC1)C(=O)N[C@@H](Cc1ccccc1)C(=O)N[C@@H](CC(C)C)C(=O)[C@@]1(C)CO1 [Carfilzomib], the “cell viability of combination” value in the assay on HCI01 was 56.9; with UCD52 it was 57.9.

As for `O=C1C=CC=CC1=C1NC(=C2C=CC=CC2=O)N(c2ccc(C(=O)O)cc2)N1` [Deferasirox] + CC(C)C[C@H](NC(=O)[C@H](CCc1ccccc1)NC(=O)CN1CCOCC1)C(=O)N[C@@H](Cc1ccccc1)C(=O)N[C@@H](CC(C)C)C(=O)[C@@]1(C)CO1 [Carfilzomib], the “cell viability of combination” value with HCI01 was 67.8; with UCD52 it was 61.2.

The values are drawn from the supplement of paper PMC6992640.
